# Screens as filed in PubChem BioAssay.
# EWS-Fli inh – EWS/Fli transcriptional activity inhibition; A673 NR0B1-luciferase reporter, viability-normalised; inhibition, % at 12.6 µM; 350,000 compounds, 0.67% hits;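 active = mean inhibition of at least 50% after viability correction, with every replicate also passing that limit; inconclusive = mean reaches 50% but only one of two replicates passes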;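 also: firefly luciferase signal divided by Alamar Blue viability fluorescence both relative to DMSO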
# PGC1a acetyl inh – PGC1a acetylation modulation, inhibitor mode; U2OS PGC1a acetylation, AlphaScreen anti-acetyl-lysine; with virally co-expressed GCN5 acetyltransferase; inhibition, % at 15.6 µM; 350,000 compounds, 0.17% hits;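 active = every replicate shows inhibition of at least 40%; inconclusive = mean inhibition at least 40% but some replicate below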;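 also: 0% = neutral control wells and 100% = positive control wells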
# HIV Env fusion – blocks HIV Env-driven cell-cell fusion; HeLa-JRFL Env/CEM21 cell fusion, luciferase; inhibition, % at 12.3 µM; 360,000 compounds, 1.1% hits; AID 651610;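 active = mean replicate inhibition score of at least 50 and every replicate individually at or above 50; inconclusive = only one of the two criteria met; inactive = mean below 50 and not all replicates reaching 50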;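 also: 0% = plate neutral controls and 100% = maraviroc near 300 nM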
# PAX8 inh HTS – inhibitors of PAX8 transcriptional activity in RMG-I cells; RMG-I TPO-luciferase reporter, SteadyGlo, 24 h; inhibition, % at 12.6 µM; 360,000 compounds, 1.2% hits; AID 652154;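 active = mean replicate inhibition at least 60% with every replicate also reaching 60%; inconclusive = only one of the two criteria is met; inactive = mean below 60% and not all replicates reaching 60%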;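 also: luciferase light reporting Pax8 driven TPO promoter activity; plate controls were median of neutral control wells for no effect and mitoxantrone controls for full effect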
# GSIS activator – primary screen for activators of insulin secretion dependent on glucose, INS-1E cells, GLuc reporter luminescence; INS-1E GLuc reporter insulin secretion, 2-3 h; activation, % at 16.6 µM; 370,000 compounds, 0.61% hits; AID 743287;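 active = lowest replicate activation of at least 40%, so every replicate reaches that level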;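 also: 0% = median of neutral control wells and 100% = median of IBMX positive control wells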
# F508del corr – correctors of CFTR F508del function in bronchial epithelial cells; CFBE cells, YFP halide quenching; stimulated with forskolin plus potentiator P3; % fluorescence drop versus neutral controls; activity (quench increase), % at 7.58 µM; 350,000 compounds, 0.36% hits;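 active = mean added fluorescence quench of at least 8% versus neutral control, with both replicates also reaching 8%; inconclusive = only one of the mean or replicate conditions met; inactive = mean below 8% and not both replicates reaching 8%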;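 also: cells transiently co-express mutant CFTR-F508del with the halide-sensitive YFP; corrector assay measuring rescue of mutant channel to the surface after 24 h compound exposure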
# * hit, by the source's call; ? = inconclusive; / = no result shown; [ ] = dose if it differs, or a comment. Shown are actives, neighbours in structure and some others; about 2.7% of the full set was active somewhere.
SMILES,EWS-Fli inh,PGC1a acetyl inh,HIV Env fusion,PAX8 inh HTS,GSIS activator,F508del corr
COc1ccc(-c2ccc3c(c2)S(=O)(=O)c2cccc(C(=O)NCCOc4ccccc4Cl)c2C3=O)cc1OC,58*,0,?,-9,-4,0
C[C@@H]1CN([C@@H](C)CO)C(=O)c2cc(NS(=O)(=O)c3ccc(Cl)cc3)ccc2O[C@@H]1CN(C)Cc1ccc(-c2ccccc2)cc1,6,-4,5[16.7 µM],/,-6,1
Cc1noc(C)c1S(=O)(=O)Nc1ccc2c(c1)C(=O)N([C@H](C)CO)C[C@@H](C)[C@@H](CN(C)CC1CC1)O2,-4,9,10[16.7 µM],-8,16,-4
Cc1noc(C)c1NC(=O)Nc1cccc2c1O[C@H](CN(C)Cc1ccc(C(F)(F)F)cc1)[C@H](C)CN([C@@H](C)CO)C2=O,-2,-4,-24[16.7 µM],81*,-29,-4
COc1ccc(/C=C/c2nc(S(=O)(=O)c3ccccc3)c(NCCCN(C)C)o2)cc1OC,4,1,74*,-14,59,4
Cc1noc(C)c1NC(=O)N(C)C[C@H]1Oc2c(NC(=O)Nc3ccc(F)cc3)cccc2C(=O)N([C@H](C)CO)C[C@H]1C,0,5,17[16.7 µM],-30,6,1
CCOc1cc(NC(=O)CCl)c(OCC)cc1NC(=O)CCl,45,-20,19,76*,-52,-8
COc1cccc(-c2ccc3c(c2)N(Cc2cccc(F)c2)C(=O)C(C)S3)c1 (stereo not given),2,-21,?,-16,42*,-4
COc1ccc(OCc2cccc(C(=O)Nn3cc([N+](=O)[O-])cn3)c2)cc1,/,1,?,93*,-21,/
CO[C@@H]1CN(C)C(=O)c2ccc(NS(=O)(=O)c3cn(C)cn3)cc2OC[C@@H](C)N(Cc2cccc(F)c2)C[C@H]1C,3,14,/,/,-18,1
O=C(NCCc1ccccc1)C1CCN(c2nc3ccccc3o2)CC1,3,0,/,/,6,2
O=C(C[C@@H]1C[C@H]2c3cc(NC(=O)NC4CCCCC4)ccc3O[C@H]2[C@@H](CO)O1)NC1CCCC1,/,/,/,/,5,/
Cn1c(CS(=O)Cc2c(Cl)cccc2Cl)nnc1SCc1ccc(Cl)cc1 (stereo not given),/,10,62*,/,-34,/
Cc1ccccc1Nc1nc(-c2cccnc2)nc2ccccc12,-6,-12,6,8,16,1
COC(=O)c1sccc1NC(=O)COc1ccc(Cl)cc1Cl,/,/,-100,-29,61*,/
COc1ccc(NC(=O)Nc2ccc3c(c2)C(=O)N([C@@H](C)CO)C[C@H](C)[C@H](CN(C)C(=O)Nc2ccc(OC)cc2)O3)cc1,-6,-1,10[16.7 µM],11,-3,-2
Cc1noc(C)c1S(=O)(=O)Nc1ccc2c(c1)CC(=O)N([C@@H](C)CO)C[C@@H](C)[C@H](CN(C)C(=O)Nc1ccc3c(c1)OCO3)O2,-7,4,-3[16.7 µM],-3,21,1
CN(C)c1ccc2c(c1)[C@@H]1C[C@H](CC(=O)NCc3ccc(-c4ccccc4)cc3)O[C@@H](CO)[C@@H]1O2,4,-6,80*[16.7 µM],14,-12,0
COc1ccc(/C=C2\CCC(C3CCCC3)C2=O)cc1Cn1cccn1 (stereo not given),-27,/,17,18,16,-2
Cn1cnc(S(=O)(=O)N2C[C@@H](O)COC[C@H]3O[C@@H](CC(=O)NCc4cc(F)cc(F)c4)CC[C@@H]32)c1,-4,-2,/,-14,5,0
CCC[C@@H](CNC)NC[C@H](Cc1ccccc1)NCCCCc1ccccc1,13,-17,-25,26,-7,0
N#C[C@@H]1[C@H](c2ccc(-c3ccccc3F)cc2)[C@@H](CO)N1C(=O)Cc1ccccc1,19,-11,58*[16.7 µM],103*,-17,-2
CCCCCCc1cc2cc(-c3nnc(-c4ccccc4OC)o3)c(=O)oc2cc1O,/,/,88*,12,/,/
CN(C)c1cc[n+](CC(=O)Nc2cccc([N+](=O)[O-])c2)cc1,11,/,-5,-49,17,3
Cc1cc(Cl)c(S(=O)(=O)N2CCSCC2)cc1OCC(=O)NC1CCCCC1,/,-6,93*,/,/,/
SMILES,EWS-Fli inh,PGC1a acetyl inh,HIV Env fusion,PAX8 inh HTS,GSIS activator,F508del corr
COc1ccc(C(C(=O)NC(C)(C)C)N(CCC(C)C)C(=O)CCC(=O)Nc2cc(C)on2)cc1 (stereo not given),-4,/,69*,8,-14,3
CO[C@H]1CN(C)C(=O)c2cc(NC(C)=O)ccc2OC[C@H](C)N(S(=O)(=O)c2cn(C)cn2)C[C@@H]1C,3,4,-8[16.7 µM],/,-3,-1
COc1ccc(S(=O)(=O)Nc2ccc3c(c2)C(=O)N([C@H](C)CO)C[C@H](C)[C@@H](CN(C)S(=O)(=O)c2ccc(C)cc2)OCCCC[C@H](C)O3)cc1,2,1,7[16.7 µM],78*,-5,-2
COc1ccc(CCC(C)Nc2ccc(F)c(F)c2)cc1 (stereo not given),/,/,/,-10,-14,/
CC(C)CC#Cc1ccc2c(c1)O[C@@H](CN(C)Cc1ccccc1F)[C@@H](C)CN([C@@H](C)CO)S2(=O)=O,2,4,/,/,-15,4
CCCC#Cc1ccc2c(c1)O[C@@H](CN(C)C(=O)C1CCCCC1)[C@H](C)CN([C@H](C)CO)S2(=O)=O,19,3,62*[16.7 µM],/,-10,0
C[C@H](NC(=O)c1ccco1)C(=O)Nc1cccc([N+](=O)[O-])c1,-6,6,-4,100*,-1,-1
CO[C@H]1CN(C)C(=O)c2ccc(NC(=O)C3CC3)cc2OC[C@@H](C)N(C(C)=O)C[C@@H]1C,1,4,62*[16.7 µM],-5,11,5
COc1ccc(COCC(CC(C)C)N2CCN(C(=O)c3cccc(C(F)(F)F)c3)CCC2=O)cc1 (stereo not given),-1,-2,-3,4,-16,-4
N#CCSc1nnc(-c2sc3ccccc3c2Cl)o1,/,/,79*,-14,8,/
COc1ccc(-n2nnnc2CNC(=O)C(=O)c2c[nH]c3ccccc23)cc1,10,/,/,16,8,-1
C[C@@H]1CN([C@@H](C)CO)C(=O)c2cc(NC(=O)Nc3ccc4c(c3)OCO4)ccc2O[C@H]1CN(C)C(=O)Nc1ccc(C(F)(F)F)cc1,-63,-9,1[16.7 µM],1,0,2
CC1CCN(c2ccc([N+](=O)[O-])cc2C(=O)O)CC1,0,/,-2,-2,2,/
CCC(=O)N(C)C[C@H]1Oc2cc(-c3cncnc3)ccc2S(=O)(=O)N([C@@H](C)CO)C[C@H]1C,13,8,-15[16.7 µM],/,4,1
O=CN1CCN(C(C(=O)NC2CCCCC2)c2ccc(Cl)cc2)CC1 (stereo not given),8,-1,10,11,-3,1
